Pol beta inh – DNA polymerase beta (human) inhibition; Potency, µM (top dose mostly 114 µM), most hits filed as inhibitors; actives 1.3% (n = 340,000); Pol beta primer extension/strand displacement, fluorescence kinetic; P06746; AID 485314
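Homogeneous kinetic assay of primer extension and strand displacement by 10 nM Pol beta, preincubated 15 min at room temperature with compound before 50 nM substrate (final) was added. Read at 0 and 10 min; four-parameter Hill fit.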
Pol iota inh – inhibitors of human DNA polymerase iota; Q9UNA4; Pol iota fluorescent replication assay, 10 min; Potency, µM (top dose mostly 115 µM), most hits filed as inhibitors; actives 1% (n = 390,000); AID 588590
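Fluorescent replication assay read twice, at 0 min and 10 min after adding 50 nM (final) substrate. Enzyme (10 nM) and compounds were first incubated 15 min at room temperature; enzyme-free buffer wells were negative controls.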
FEN1 inhibitor – blocks human flap endonuclease 1 | P39748 | actives 0.35% (n = 390,000) | Potency, µM (top dose mostly 114 µM), most hits filed as inhibitors | Recombinant FEN1 flap cleavage, fluorescence, 15 min | AID 588795; note: nearly all actives have a fitted effect of over 65% in size
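Recombinant FEN1 (10 nM) was preincubated with pin-transferred compounds for 15 min at room temperature, then flap DNA substrate (50 nM final) was added. Plates were read at 0 and 15 min, and normalized concentration–response data were fitted to a four-parameter Hill equation.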
WRN helicase inh – inhibitors of human WRN helicase | AID 651768 | Q14191 | WRN helicase unwinding, fluorescent forked duplex, kinetic | actives 0.46% (n = 360,000) | Potency, µM (top dose mostly 114 µM), usual class: inhibitors; note: nearly all actives have a fitted effect of over 55% in size
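Screening of the MLSMR collection measured strand separation of a quenched forked DNA duplex (100 nM) by 20 nM WRN with 2 mM ATP, all final. Compounds were preincubated with enzyme 15 min at room temperature.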
Pol eta inh – inhibitors of human DNA polymerase eta | recombinant Pol eta, fluorescent DNA replication assay | AID 588591 | Potency, µM (series often up to 114 µM), most hits filed as inhibitors | actives 1.2% (n = 390,000)
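Pol eta at 10 nM preincubated with compounds 15 min at room temperature; reaction started with fluorescent substrate (50 nM final) and read kinetically at 0 and 10 min.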
POLK inh – DNA polymerase kappa (human) inhibition. Q9UBT6. purified Pol kappa, fluorescent DNA synthesis assay, 10 min. Potency, µM (highest dose often 107 µM), most hits filed as inhibitors. actives 0.53% (n = 400,000). AID 588579
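Kinetic fluorescence screen: compound preincubated 15 min RT with 10 nM enzyme; 50 nM substrate (final) initiates; reads at 0/10 min.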
Numbers stand for hits; - = inactive; ? = inconclusive; . = no result given; ! = not confirmed by another sample; [ ] = dose if it differs, or a comment. Hits are enriched below; roughly 2.4% of the tested compounds scored in any of these assays. Calls come from the whole dose curve; as a rule, active = well fitted curve in the direction sought with a large enough effect; inconclusive = small, poorly fitted or top-dose-only effect, or another doubt; inactive = no such curve, though single readings can be large; an effect the other way counts as inactive or inconclusive.

SMILES | Pol beta inh | Pol iota inh | FEN1 inhibitor | WRN helicase inh | Pol eta inh | POLK inh
Cc1ccc(C)c(N2N=C(C(=O)NCCN3C(=O)S/C(=C\c4cccnc4)C3=O)CCC2=O)c1 | . | 50µM | - | -[11.6 µM] | ? | -
O=Cc1ccc(-c2ccccc2C(=O)O)o1 | ? | - | - | - | - | -
O=S(=O)(O)c1ccc2c(N=Nc3ccc(S(=O)(=O)O)c4ccccc34)c(O)c(S(=O)(=O)O)cc2c1 | . | 45µM | 10µM | . | . | 45µM
O=C(COc1ccc(Cl)cc1)OCc1cc(=O)n2nc(-c3cccs3)sc2n1 | 25µM | ? | - | . | ? | -
COc1ccc2[nH]c(-c3ccc(F)cc3F)cc(=O)c2c1 | . | . | . | . | . | -
O=C(COc1ccccc1/C=C\c1nc(O)c([N+](=O)[O-])c(=O)[nH]1)Nc1ccccc1 | - | ? | - | ? | 28µM | -
O=C1C2=C(C(=O)c3ccccc31)C1O[C@](c3ccsc3)(Cc3c1ccc1ccccc31)O2 | 3.16µM | . | . | . | . | .
CCN(CC)CCNc1ccc(CO)c2oc3cc(Cl)ccc3c(=O)c12 | . | . | . | - | - | .
CCOc1ccc2[nH]c(=O)c(CN(Cc3ccco3)Cc3nnnn3Cc3ccccc3)cc2c1 | - | - | - | - | - | -
Cc1ccc(-c2nc(=Nc3ccccc3)sn2-c2ccccc2)cc1 | . | - | - | . | . | -
O=C(Nc1ccccc1Cc1ccccc1)c1ccccc1NS(=O)(=O)c1ccc(Cl)s1 | ? | - | ? | - | 79µM | -
CCN1C/C(=C/c2ccc(N3CCOCC3)cc2)C(=O)/C(=C/c2ccc(N3CCOCC3)cc2)C1 | ? | 79µM | 79µM | 79µM | ? | ?
O=C(Nc1ccc2nc(-c3ccco3)c(-c3ccco3)nc2c1)N1CCCCCC1 | 2.2µM | 3.2µM | 50µM | 13µM | 10µM | 7.1µM
COc1ccc(NC(=O)c2cc(-c3ccco3)nc3ccccc23)cc1 | . | ? | - | - | - | -
CCc1ccc(NC(=O)CS(=O)CC(=O)Nc2ccc(N3CCOCC3)cc2)cc1 (configuration not stated) | 22µM | ? | - | - | ? | -
OC[C@H]1OC(O)[C@H](O)[C@@H](O)[C@@H]1O (some centres not stated) | . | . | . | . | . | -
O=c1c2ccccc2sc2c(CO)ccc(NCCN3CCCCC3)c12 | . | ? | 40µM | -[11.6 µM] | - | -
O=C1C(c2ccccc2)=[N+]([O-])c2ccccc21 | . | 8.9µM | ? | 71µM | ? | -
Nc1ccccc1S(=O)(=O)Nc1cccc2cccnc12 | . | . | . | . | . | -
O=C1NN(c2ccccc2)C(=O)/C1=C\c1cccc(OC(=O)c2cccs2)c1 | 28µM | ? | - | ? | 28µM | -
N#Cc1nccnc1S(=O)(=O)c1cccs1 | - | - | - | 50µM | - | -
COc1ccc(NC(=O)c2cc(-c3ccc(C)o3)nc3ccccc23)cc1OC | 35µM | ? | - | - | ? | ?
COC(=O)c1c(Cl)c2n3ccccc3c(C)c(-c3ccccc3)c-2c1C(=O)OC | - | ? | - | ? | ? | -
COC(=O)CN1C(=O)[C@@H]2[C@H](C1=O)[C@@H]1CC(C(=O)OC)=C[C@@H](C(=O)OC)C3C1=C(C(=O)[C@@]3(C)NC(=O)c1ccccc1)[C@@H]2C (some centres not stated) | . | - | - | . | . | -
Cc1ccc(S(=O)(=O)/N=C2/C=C(Sc3ncn[nH]3)C(=O)c3ccccc32)cc1 | ? | 1.12µM | 50.1µM | 31.6µM | 3.55µM | -
SMILES | Pol beta inh | Pol iota inh | FEN1 inhibitor | WRN helicase inh | Pol eta inh | POLK inh
Cc1cccc(OCC(=O)NCC(=O)N=Nc2c(O)[nH]c3ccc([N+](=O)[O-])cc23)c1 | 45µM | - | - | - | ? | -
O=C1/C(=C\c2ccco2)CCC/C1=C\c1ccco1 | 7.1µM | 2.8µM | ? | 16µM | ? | 8.9µM
COc1ccc(C2SCC(=O)N2c2ccccc2)cc1 (configuration not stated) | - | - | - | - | - | -
CN(C)S(=O)(=O)c1cccc(C(=O)OCC(=O)Nc2sccc2C(N)=O)c1 | - | ? | - | ? | 20µM | ?
COc1ccc(CN2CC[C@H]3C=CC[C@@H](C(=O)Nc4ccccc4)[C@H]3C2=O)cc1OC | . | ? | - | . | . | -
N#C/C(=C/c1ccc(N2CCOCC2)o1)c1nc2ccccc2[nH]1 | ? | - | ? | 56µM | ? | -
Cc1ccc(/C=C2/NC(=O)N(c3ccccc3)C2=O)o1 | - | - | - | - | - | -
COC(=O)c1cn(CCOc2ccccc2F)c2ccccc12 | 89µM | - | - | - | - | -
COc1cccc(Cn2c(=O)cnc3cnc(OCc4ccccc4)nc32)c1 | . | . | . | . | . | -
COCCCNC(=S)Nc1cccc2ncccc12 | - | 5.6µM | - | - | - | -
CN(C)S(=O)(=O)N(CC(=O)Nc1ccc(F)c(F)c1)c1ccccc1 | ? | - | - | - | ? | -
O=[N+]([O-])c1cc2c(c([N+](=O)[O-])c1)Nc1ccccc1O2 | . | . | . | - | ? | .
COC(=O)c1oc2ccccc2c1N | - | ? | - | - | - | -
CS(=O)(=O)c1ccc2nc(NC(=O)Nc3cccc(Cl)c3)sc2c1 | 50µM | ? | - | - | - | -
O=[N+]([O-])c1ccc2[nH]c(O)c(N=NC(=S)Nc3cccnc3)c2c1 | ? | ? | ? | ? | ? | 89µM
CCOC(=O)c1c(-c2ccco2)csc1NC(=O)CSc1nnc(N)s1 | 28µM | 35µM | - | - | ? | ?
CCCCCC(=O)NNC(=O)c1ccc(-c2ccccc2)cc1 | 39.8µM | ? | - | - | - | -
CCOc1ccc(-n2ccnc2SCC(=O)Nc2nc3ccc(C)cc3s2)cc1 | 25µM | - | - | . | 89µM | -
CC1CCN(C(=O)c2ccccc2NC(=O)c2nsc3ccccc23)CC1 | - | - | - | . | - | -
O=C(Nc1ccc(S(=O)(=O)Nc2nccs2)cc1)c1cc(-c2ccccn2)nc2ccccc12 | ? | - | - | ? | - | -
O=C(CCCN1C(=O)/C(=C/c2ccc3c(c2)OCO3)SC1=S)Nc1ccc(C(=O)O)cc1 | - | - | - | - | 89µM | -
C(=C\c1nnc2c3ccccc3ncn12)/c1ccccc1 | - | - | - | - | - | -
O=S(=O)(NCC(c1ccc2c(c1)OCO2)N1CCOCC1)c1ccc(Br)cc1 (configuration not stated) | . | - | - | - | - | -
Cc1onc(-c2ccccc2)c1C(=O)Nc1nnc(COc2ccc(Cl)cc2)s1 | - | - | - | 56µM | - | -
COC(=O)c1cn(CCOc2ccccc2OC)c2ccccc12 | - | - | - | - | ? | -
SMILES | Pol beta inh | Pol iota inh | FEN1 inhibitor | WRN helicase inh | Pol eta inh | POLK inh
COc1cccc(-c2nc3c(c(SCC(=O)N4CCOCC4)n2)Cc2c(CO)cnc(C)c2O3)c1 | - | 79µM | ? | - | - | -
O=C(Nc1nc(-c2ccccn2)cs1)C1CC(=O)N(c2ccc3c(c2)OCCO3)C1 (configuration not stated) | 13µM | 20µM | - | -[11.6 µM] | ? | ?
O=C(CCS(=O)(=O)c1ccc(Br)cc1)NC1CCCCCC1 | ? | - | - | -[11.6 µM] | 25.1µM | -
CCC(C)[C@H](NC(=O)N1CC(=O)Nc2ccccc21)C(=O)N1CCC[C@H]1C(=O)O (some centres not stated) | - | 79µM | - | - | - | -
CC(OCc1ccccc1)C(NC(=O)OC(C)(C)C)C(=O)NC1COC2CC(n3cc(F)c(=O)[nH]c3=O)OC12 (configuration not stated) | . | - | - | . | . | -
C=C1C(=O)O[C@@H]2C[C@@H](C)[C@@H]3C=CC(=O)[C@@]3(C)[C@@H](OC(C)=O)[C@H]12 | - | ? | - | -[11.6 µM] | 45µM | -
